Experimental findings from PubChem BioAssay are described below.

Records with an inconclusive call do not appear. For some assays here: Results with a measured potency or affinity are listed apart. Calls of active or inactive are those of the source. Unless noted, the rule behind the calls is not given here.

In assay [1] the test system is Aerobactin synthetase IucA (Klebsiella pneumoniae). Description: inhibition of K. pneumoniae IucA enzyme – biochemical, Tocris library, absorbance (AID 1345561).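 Note: 100% = enzyme without compound and 0% = no enzyme.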 As to conditions: purified IucA enzyme assay, absorbance (OD) read-out; stronger effect = lower value;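 tested at 8 µM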.
Assay [2] can be described thus: antimalarial activity against Dd2 strain (AID 2302;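 active = growth inhibition above 50% at the single 2 µM test dose, taken to imply half-maximal potency below 2 µM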;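 note: 0% = DMSO untreated growth and 100% = chloroquine plus artemisinin killed control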). As to conditions: P. falciparum Dd2 in RBCs, LDH growth readout, 72 h; at 2 µM; stronger effect = higher value.
Assay [3] can be described thus: human hepatoma cell viability loss – ATP luminescence, cytotoxicity control for P. falciparum antimalarial project, primary screen (AID 2303;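 active = inhibition above 50%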;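 note: 0% = DMSO wells and 100% = digitonin-killed cells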). As to conditions: HepG2 viability, 24-48 h, at 10 µM, stronger effect = higher value.
Assay [4] has as its target L-lactate dehydrogenase (Plasmodium falciparum (isolate CDC / Honduras)) (UniProt Q27743). Nature of the assay: PfLDH activity inhibition – cell lysate, 3D7 strain, counter-screen for P. falciparum growth inhibition project (AID 2304).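 Note: 0% = vehicle and 100% = reference inhibitor.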 The settings on record: P. falciparum 3D7 crude extract, LDH APAD/NBT absorbance; at 2 µM; stronger effect = higher value. (Counterscreens check selectivity or assay interference.)

A short description of assay [5]: inhibition of 3D7 malaria parasite growth – strain 3D7 (AID 2306).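 Note: 0% = DMSO wells and 100% = chloroquine plus artemisinin control wells.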 The settings on record: P. falciparum 3D7 erythrocytic growth, LDH absorbance, 72 h; at 2 µM; stronger effect = higher value.
For assay [6], the target named is Calcium-dependent protein kinase 1 (Plasmodium falciparum (isolate 3D7)) (UniProt P62344). Nature of the assay: PfCDPK1 kinase inhibitors, biochemical, TCAMS library (AID 1159585; cut-off not given, nearly all actives have IC50 up to about 0.98 µM;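 note: inhibitors leave more ATP so luminescence rises with inhibition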). The settings on record: recombinant PfCDPK1, Kinase-Glo ATP depletion luminescence.
Assay [7] addresses Plasmodium falciparum protein kinase 6 (PK6, PF3D7_1337100) (UniProt Q8IDW1). Nature of the assay: PfPK6 kinase inhibitors, biochemical, TCAMS library (AID 1159586). The settings on record: recombinant PfPK6, Kinase-Glo ATP depletion luminescence.
Assay [8] deals with Protein kinase 7 (PK7), Plasmodium falciparum 3D7 (PF3D7_0213400) (UniProt Q7YTF7). Nature of the assay: inhibition of Plasmodium PK7 catalytic activity – biochemical, TCAMS antimalarial set, Kinase-Glo luminescence (AID 1159587). The settings on record: recombinant PfPK7, Kinase-Glo ATP depletion luminescence. On the technique in general: Kinase-Glo measures the ATP left after a reaction by luminescence.

Assay [9] concerns the target Calcium-dependent protein kinase 4 (Plasmodium falciparum (isolate 3D7)) (UniProt Q8IBS5). Nature of the assay: PfCDPK4 kinase inhibitors, biochemical, TCAMS library (AID 1159588; cut-off not given, nearly all actives have IC50 up to about 0.91 µM). The settings on record: recombinant PfCDPK4, Kinase-Glo ATP depletion luminescence.
A short description of assay [10]: viability loss in pontine glioma line – cell-based, SU-DIPG-XVII, MIPE5.0, CellTiter-Glo, qHTS, dose response (AID 1347060; cut-off not given, nearly all actives have AC50 up to about 26 µM;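 for AC50: cells exposed to compound for 48 hours before viability readout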). The settings on record: CellTiter-Glo ATP luminescence. (Cellular ATP, detected with luciferase, serves as a proxy for viable cell number.)
Assay [11] is described as follows: viability loss in pontine glioma line – cell-based, SU-DIPG-XIII, MIPE4.0, CellTiter-Glo, qHTS, dose response (AID 1347061; cut-off not given, nearly all actives have AC50 up to about 37 µM;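 note: cells exposed to compound for 48 hours before readout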). The settings on record: CellTiter-Glo ATP luminescence.
The nature of assay [12]: viability loss in pontine glioma line – cell-based, JHH-DIPG-1, MIPE4.0, CellTiter-Glo, qHTS, dose response (AID 1347062; cut-off not given, nearly all actives have AC50 up to about 27 µM;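 for AC50: cells exposed to compound for two days before readout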). The settings on record: JHH-DIPG-1 viability, CellTiter-Glo ATP luminescence.
Assay [13] can be described thus: viability loss in pontine glioma line – cell-based, SU-DIPG-IV, MIPE4.0, CellTiter-Glo, qHTS, dose response (AID 1347063; cut-off not given, nearly all actives have AC50 up to about 30 µM;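 note: compound exposure lasted 48 hours before the viability readout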). As to conditions: CellTiter-Glo ATP luminescence.
A short description of assay [14]: viability loss in pontine glioma line – cell-based, SU-DIPG-XXV, MIPE5.0, CellTiter-Glo, qHTS, dose response (AID 1347065; cut-off not given, nearly all actives have AC50 up to about 26 µM;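 note: cells exposed to compound for 48 hours before ATP readout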). As to conditions: CellTiter-Glo ATP luminescence.
Assay [15] is described as follows: growth inhibition of DIPG cells – cell-based, MIPE4.0 library, CellTiter-Glo luminescence, qHTS (AID 1347066; cut-off not given, nearly all actives have AC50 up to about 30 µM;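 note: cells exposed to compound for 48 hours before readout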). The settings on record: SU-DIPG-VI viability, CellTiter-Glo ATP luminescence.
Assay [16] can be described thus: JHH-DIPG-1 glioma cell viability, MIPE5.0 library, CellTiter-Glo luminescence, qHTS (AID 1347067; cut-off not given, nearly all actives have AC50 up to about 26 µM;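 note: cells exposed to compound for 48 hours before readout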). As to conditions: JHH-DIPG-1 glioma viability, CellTiter-Glo ATP luminescence.
Assay [17] in a line: growth inhibition of DIPG cells – cell-based, MIPE5.0 library, qHTS (AID 1347068; cut-off not given, nearly all actives have IC50 up to about 30 µM;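 for IC50: cells exposed to compound for 48 hours before viability readout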). The settings on record: SU-DIPG-XXV viability.
The nature of assay [18]: selective SMN2 exon splicing luciferase activators – cell-based, SMN2/SMN1 luciferase reporters (AID 1598). The settings on record: SMN2 vs SMN1 luciferase splicing reporter cells, at 10 µM; SMN1 luciferase ratio: measured here: SMN1 luciferase reporter average; SMN2 luciferase ratio: measured here: SMN2 luciferase reporter average, stronger effect = higher value; SMN2/SMN1 luciferase ratio: stronger effect = higher value.

A short description of assay [19]: chitosan synthesis blockers in C. neoformans – flow cytometry, Cibacron Brilliant Red staining (AID 1347148).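 Note: compound exposure lasted three days at 37 degrees C.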 As to conditions: Cryptococcus neoformans chitosan, stronger effect = lower value; at 10 µM unless noted.
A short description of assay [20]: viability loss in pontine glioma line – cell-based, SU-DIPG-XIII, MIPE5.0, CellTiter-Glo, qHTS, dose response (AID 1347064; cut-off not given, nearly all actives have AC50 up to about 23 µM;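 for AC50: cells exposed to compound for 48 hours before the viability read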). The settings on record: CellTiter-Glo ATP luminescence.

Plasmodium falciparum protein kinase 6 (PK6, PF3D7_1337100), sequence (Q8IDW1 1-305): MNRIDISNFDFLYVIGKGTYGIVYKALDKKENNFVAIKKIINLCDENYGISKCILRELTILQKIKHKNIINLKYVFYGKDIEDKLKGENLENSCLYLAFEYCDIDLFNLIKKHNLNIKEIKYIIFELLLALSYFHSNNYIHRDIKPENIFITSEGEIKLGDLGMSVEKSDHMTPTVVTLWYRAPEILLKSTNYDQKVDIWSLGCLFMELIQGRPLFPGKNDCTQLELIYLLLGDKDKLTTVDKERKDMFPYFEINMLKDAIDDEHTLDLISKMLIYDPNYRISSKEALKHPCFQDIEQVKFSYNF
Calcium-dependent protein kinase 4 (Plasmodium falciparum (isolate 3D7)), sequence (Q8IBS5 whole entry, looked up): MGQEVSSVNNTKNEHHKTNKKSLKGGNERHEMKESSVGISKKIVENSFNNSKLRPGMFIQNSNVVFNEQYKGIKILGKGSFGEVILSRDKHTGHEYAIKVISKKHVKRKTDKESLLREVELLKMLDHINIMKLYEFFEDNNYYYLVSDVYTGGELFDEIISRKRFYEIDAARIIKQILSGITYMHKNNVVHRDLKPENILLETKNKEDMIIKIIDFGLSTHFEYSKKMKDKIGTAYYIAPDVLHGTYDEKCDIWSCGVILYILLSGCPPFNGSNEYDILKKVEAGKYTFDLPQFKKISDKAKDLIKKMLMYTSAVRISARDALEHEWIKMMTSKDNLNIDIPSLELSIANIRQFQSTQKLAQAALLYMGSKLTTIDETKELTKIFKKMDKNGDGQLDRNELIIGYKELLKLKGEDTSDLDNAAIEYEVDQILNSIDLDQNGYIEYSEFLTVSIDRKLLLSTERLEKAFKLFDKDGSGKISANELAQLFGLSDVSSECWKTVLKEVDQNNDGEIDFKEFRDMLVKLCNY
Calcium-dependent protein kinase 1 (Plasmodium falciparum (isolate 3D7)), sequence (P62344 whole entry, looked up): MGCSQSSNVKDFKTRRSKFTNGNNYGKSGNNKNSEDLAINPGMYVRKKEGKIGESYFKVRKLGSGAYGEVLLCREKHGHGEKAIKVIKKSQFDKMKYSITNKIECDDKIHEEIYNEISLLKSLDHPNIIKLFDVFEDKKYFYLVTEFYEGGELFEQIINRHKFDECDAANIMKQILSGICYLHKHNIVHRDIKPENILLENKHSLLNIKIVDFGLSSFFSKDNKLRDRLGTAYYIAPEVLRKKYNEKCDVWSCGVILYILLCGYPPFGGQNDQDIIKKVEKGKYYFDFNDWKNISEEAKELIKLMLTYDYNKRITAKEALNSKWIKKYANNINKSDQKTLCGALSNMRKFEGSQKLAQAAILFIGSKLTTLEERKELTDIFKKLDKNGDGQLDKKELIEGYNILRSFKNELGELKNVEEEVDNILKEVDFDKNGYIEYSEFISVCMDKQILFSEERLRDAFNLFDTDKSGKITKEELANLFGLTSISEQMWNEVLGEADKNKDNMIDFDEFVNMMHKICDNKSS
L-lactate dehydrogenase (Plasmodium falciparum (isolate CDC / Honduras)), sequence (Q27743 whole entry, looked up): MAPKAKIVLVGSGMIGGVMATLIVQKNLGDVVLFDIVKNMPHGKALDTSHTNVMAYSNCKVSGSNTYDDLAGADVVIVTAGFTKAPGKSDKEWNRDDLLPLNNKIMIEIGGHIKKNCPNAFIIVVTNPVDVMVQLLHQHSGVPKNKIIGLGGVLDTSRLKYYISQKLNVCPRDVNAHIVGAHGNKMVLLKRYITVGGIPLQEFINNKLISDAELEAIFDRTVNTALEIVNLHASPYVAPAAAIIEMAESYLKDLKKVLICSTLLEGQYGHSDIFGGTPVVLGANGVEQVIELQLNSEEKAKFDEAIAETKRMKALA
Protein kinase 7 (PK7), Plasmodium falciparum 3D7 (PF3D7_0213400), sequence (Q7YTF7 1-343): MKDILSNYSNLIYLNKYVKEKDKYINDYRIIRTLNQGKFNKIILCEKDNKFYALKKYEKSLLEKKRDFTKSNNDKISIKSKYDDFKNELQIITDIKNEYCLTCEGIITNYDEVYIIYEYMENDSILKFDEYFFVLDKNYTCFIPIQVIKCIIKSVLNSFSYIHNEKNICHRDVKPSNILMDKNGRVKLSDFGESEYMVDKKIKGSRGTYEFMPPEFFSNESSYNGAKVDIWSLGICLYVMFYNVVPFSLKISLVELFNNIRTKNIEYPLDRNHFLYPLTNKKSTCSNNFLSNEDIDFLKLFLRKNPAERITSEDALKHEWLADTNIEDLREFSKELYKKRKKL

What is called remaining activity is the signal under treatment as a percentage of the control signal. Consider `C=CCN1CC[C@]23c4c5ccc(O)c4O[C@H]2C(=O)CC[C@@]3(O)[C@H]1C5`, for which, in [1], the remaining activity is 101% (inactive).
In general, inhibition refers to the change of the read-out against control, counted positive when it falls. For `CC[C@H]1CN2CC[C@H]1C[C@@H]2[C@@H](O)c1ccnc2ccc(OC)cc12`, the values for the growth inhibition in assay [2] and in [5] were 95% (active) and 100% (active), respectively. Besides, the inhibition was -3% (inactive) in [3] and 1% (inactive) in assay [4]. Also, the result in [6], in [7], in assay [8] and in assay [9] was inactive.
One may read the AC50 as the concentration giving half of the maximal activity seen. On to `CC(C)CC(N(C)C)C1(c2ccc(Cl)cc2)CCC1` (configuration not stated), for which the molecule was called inactive in assay [10], in assay [12], in assay [13], in assay [14], in assay [15] and in assay [16]. Moreover, in [17], the molecule was classed as inactive. For the same molecule, the AC50 in assay [11] is 23500 nM (active).
For the molecule `CC[C@@]1(O)C(=O)OCc2c1cc1n(c2=O)Cc2cc3ccccc3nc2-1`, the SMN1 luciferase ratio in assay [18] was found to be 0.16. Besides, the SMN2/SMN1 luciferase ratio in [18] is 1.74 (active). For the same molecule, in assay [18], the SMN2 luciferase ratio came out at 0.26. Besides, in assay [1], the remaining activity was 122% (inactive). For the same molecule, the AC50 in assay [10] was 16.6 nM (active); in [13], 46.9 nM (active); in assay [16] it was 1480 nM (active). The outcome in assay [15] and in assay [17] was inactive. Moreover, the fold fluorescence in assay [19] is 6.75 [at 143.5 µM] (inactive).
With `C=C[C@H]1CN2CC[C@H]1C[C@@H]2[C@@H](O)c1ccnc2ccccc12`, the values for the growth inhibition in [2] and in assay [5] were 2% (inactive) and 101% (active), respectively. Further, the inhibition was -7% (inactive) in assay [3] and 3% (inactive) in [4]. Also, the result in assay [6], in [7], in assay [8] and in assay [9] was inactive.
Regarding `CC[C@@H](CO)NC(=O)[C@@H]1C=C2c3cccc4[nH]cc(c34)C[C@H]2N(C)C1`, the remaining activity in [1] is 127% (inactive).
For the molecule `C=C[C@H]1CN2CC[C@H]1C[C@H]2[C@H](O)c1ccnc2ccccc12`, the growth inhibition in [2] was 3% (inactive); in [5], 100% (active). In addition, the inhibition was 9% (inactive) in [3] and 2% (inactive) in assay [4]. In addition, the result in assay [6], in [7], in assay [8] and in assay [9] was inactive.
Turning to `Cc1nccc2c1[nH]c1ccccc12`, in [1], the remaining activity was 108% (inactive).
Regarding `O=C1CC[C@@]2(O)[C@H]3Cc4ccc(O)c5c4[C@@]2(CCN3CC2CC2)[C@H]1O5`, the call in assay [10], in [11], in [13], in assay [20], in assay [14] and in assay [15] was inactive. The outcome in assay [16] and in assay [17] was inactive.
With `COc1ccc(C[C@H]2NC[C@H](O)[C@H]2OC(C)=O)cc1`, the figures for the growth inhibition in assay [2] and in assay [5] were 98% (active) and 100% (active), respectively. The figures for the inhibition in [3] and in assay [4] were 39% (inactive) and 6% (inactive), respectively. For the same molecule, the outcome in assay [6], in [7], in assay [8] and in assay [9] was inactive. Also, the remaining activity in assay [1] was 125% (inactive). Also, the fold fluorescence in [19] was 11.2 [at 188.5 µM] (inactive).
With `O=c1c2ccccc2[se]n1-c1ccccc1`, the fold fluorescence in [19] is 9.59 [at 182.4 µM] (inactive).
With `COC1=C[C@@H]2[C@@H]3Cc4ccc(OC)c(O)c4[C@]2(CCN3C)CC1=O`, the AC50 in assay [11] is 3320 nM (active); in assay [13] it was 935 nM (active). Further, the call in assay [20], in [14], in [15], in assay [16] and in assay [17] was inactive.
As usually defined, the IC50 is the concentration that gives 50% inhibition. `COc1cc([C@@H]2c3cc4c(cc3[C@@H](O)C3COC(=O)C32)OCO4)cc(OC)c1O` (some centres not stated): the AC50 is 263 nM (active) in [10], 525 nM (active) in [20] and 417 nM (active) in assay [14]. Also, the IC50 in assay [17] was 332 nM (active).
For the molecule `O=C1C=CC(=O)c2c(O)cccc21`, in [19], the fold fluorescence was 2.01 [at 287.1 µM] (active).
As for `COc1cc(OC)c(OC)cc1C=O`, the call in assay [11], in assay [12], in [13] and in assay [15] was inactive.
For the molecule `CC1=C(O)C(=O)C=C2C1=CC=C1[C@@]2(C)CC[C@@]2(C)[C@@H]3C[C@](C)(C(=O)O)CC[C@]3(C)CC[C@]12C`, the AC50 in assay [10] is 2090 nM (active); in [11] it was 3320 nM (active); in [12], 2640 nM (active); in [13], 1320 nM (active); in assay [20], 2350 nM (active); in assay [14] it was 1660 nM (active). In addition, the results for the AC50 in [15] and in assay [16] were 1180 nM (active) and 934 nM (active), respectively. Further, the IC50 in assay [17] is 11800 nM (active).
In the case of `O=C1C=C2C(=CCOC2O)O1` (configuration not stated), in assay [18], the SMN1 luciferase ratio was 0.26, the SMN2/SMN1 luciferase ratio is 2.76 (active) and the SMN2 luciferase ratio worked out at 0.46.
